Experimental data as given in PubChem BioAssay.
The source made the active and inactive calls.

Tests used:
Albumin (Bos taurus) = Albumin (Bos taurus) (UniProt P02769); test: bovine serum albumin binders on microarray, profiling panel, artefact control for SMM control protein annotation, biochemical, small-molecule microarray, Alexa647 label, 635/667 nm fluorescence (AID 1118); details: BSA-A647 binding, fluorescence 635 nm, higher = more signal;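 further: score merges 667 nm emission intensity and signal-to-noise per printed compound spot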
Albumin (Bos taurus), sequence (P02769 whole entry, looked up): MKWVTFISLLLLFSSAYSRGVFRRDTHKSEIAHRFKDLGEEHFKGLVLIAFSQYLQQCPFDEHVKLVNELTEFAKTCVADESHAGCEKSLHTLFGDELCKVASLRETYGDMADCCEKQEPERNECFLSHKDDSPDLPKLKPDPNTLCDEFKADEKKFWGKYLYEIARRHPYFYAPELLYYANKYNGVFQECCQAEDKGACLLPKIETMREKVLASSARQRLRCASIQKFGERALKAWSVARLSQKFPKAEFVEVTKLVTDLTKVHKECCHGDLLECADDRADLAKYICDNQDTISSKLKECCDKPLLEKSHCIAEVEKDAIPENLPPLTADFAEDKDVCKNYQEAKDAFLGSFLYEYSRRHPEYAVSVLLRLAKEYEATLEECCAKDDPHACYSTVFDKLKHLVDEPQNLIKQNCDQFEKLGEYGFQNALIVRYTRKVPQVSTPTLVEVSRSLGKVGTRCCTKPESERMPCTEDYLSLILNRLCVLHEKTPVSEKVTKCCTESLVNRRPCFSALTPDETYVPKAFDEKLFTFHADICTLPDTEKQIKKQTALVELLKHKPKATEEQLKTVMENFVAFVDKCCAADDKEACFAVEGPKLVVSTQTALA

[1] = small-molecule microarray binders of probe aXIP, primary screen, biochemical, NeuroSMM set, 635/667 nm fluorescence (AID 1119); details: higher = more signal, called active from +8 up or from −8 down;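 further: probe is the protein aXip251-270 applied at 1 µg/mL to compound-printed slides; binding of probe to printed compounds measured as 667 nm fluorescence plus signal to noise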
[2] = small-molecule binders of probe aNOTCH3, primary screen, biochemical, small-molecule microarray, 635/667 nm fluorescence (AID 1120); details: higher = more signal;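 further: probe is a biotin-tagged antibody raised against NOTCH3 rather than NOTCH3 protein; score merges spot fluorescence near 667 nm with spot signal to noise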
[3] = small-molecule binders of probe aNOTCH2, primary screen, biochemical, small-molecule microarray, 635/667 nm fluorescence (AID 1121); details: higher = more signal;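 further: score merges feature fluorescence read at 667 nm with its signal to noise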
[4] = target: Carbonic anhydrase 2 (Homo sapiens) (UniProt P00918); test: CAII small-molecule binders, profiling panel, biochemical, small-molecule microarray, Alexa647-labelled CAII (AID 1122); details: CAII-A647 binding fluorescence, higher = more signal
[5] = COS7 lysate on small-molecule microarray, probe aHis, 635 nm (AID 1123); details: COS7 cell lysate, fluorescence, higher = more signal;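 further: z-score combines 667nm fluorescence intensity with signal-to-noise per printed compound spot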
[6] = compound binding in COS7 lysate, probe aLAP1, primary screen, cell lysate, small-molecule microarray (AID 1124); details: probe aLAP1, fluorescence, higher = more signal;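 further: lysate comes from COS7 cells expressing LAP1 and is applied at 0.3 µg/mL; score merges spot fluorescence near 667 nm with signal-to-noise over triplicate slides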
Sam68 (KHDRBS1) = test: Sam68 small-molecule binders, primary screen, biochemical, small-molecule microarray, 635 nm fluorescence (AID 1125); details: small-molecule microarray binding, higher = more signal;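 further: score merges 667 nm channel intensity with signal to noise over triplicate slides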
[7] = tested on: Chordin-like protein 2 (CHRDL2); test: CHRDL2 small-molecule binders, primary screen, biochemical, small-molecule microarray, 635 nm fluorescence (AID 1126); details: small-molecule microarray binding, fluorescence 635 nm; higher = more signal;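 further: printed compound slides probed with Chrdl2 protein at 4 µg/mL for 1 h at 4 C; score merges 667 nm emission intensity with signal to noise over three replicate slides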
[8] = target: Concanavalin-A (Canavalia ensiformis) (UniProt P02866); test: ConA small-molecule binders, primary screen, artefact control for SMM control protein annotation, biochemical, small-molecule microarray, Alexa647 label, 635 nm (AID 1127); details: ConA-A647 binding fluorescence, higher = more signal;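 further: z combines 667 nm emission intensity with signal-to-noise across three replicate slides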
Concanavalin-A (Canavalia ensiformis), sequence (P02866 whole entry, looked up): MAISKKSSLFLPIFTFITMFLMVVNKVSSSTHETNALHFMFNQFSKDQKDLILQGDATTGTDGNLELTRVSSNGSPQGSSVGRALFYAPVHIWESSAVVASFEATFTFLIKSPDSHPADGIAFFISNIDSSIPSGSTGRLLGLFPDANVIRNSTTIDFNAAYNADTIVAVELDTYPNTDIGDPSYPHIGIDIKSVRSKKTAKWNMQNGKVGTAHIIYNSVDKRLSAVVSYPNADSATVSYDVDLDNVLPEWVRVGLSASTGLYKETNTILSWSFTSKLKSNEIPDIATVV

[9] = anti-His antibody binders, primary screen, artefact control for SMM control protein annotation, biochemical, small-molecule microarray, 635 nm fluorescence (AID 1128); details: anti-His Alexa647 antibody binding, higher = more signal;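 further: score merges feature fluorescence with signal-to-noise for each printed compound spot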
[10] = tested on: Human papillomavirus type 1a E7 protein (residues 1-88); test: HPV1a E7 small-molecule binders, primary screen, biochemical, small-molecule microarray, residues 1-88, 635 nm (AID 1129); details: small-molecule microarray binding, fluorescence 635 nm; higher = more signal
[11] = target: Focal adhesion kinase 1 (Homo sapiens) (UniProt Q05397); test: small-molecule microarray binders of FAK, primary screen, biochemical, 635/667 nm fluorescence, BSA, DTT (AID 1130); details: PTK2 binding, 635 nm fluorescence, higher = more signal;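 further: composite of spot emission at 667 nm and signal to noise over triplicate slides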
Focal adhesion kinase 1 (Homo sapiens), sequence (Q05397 whole entry, looked up): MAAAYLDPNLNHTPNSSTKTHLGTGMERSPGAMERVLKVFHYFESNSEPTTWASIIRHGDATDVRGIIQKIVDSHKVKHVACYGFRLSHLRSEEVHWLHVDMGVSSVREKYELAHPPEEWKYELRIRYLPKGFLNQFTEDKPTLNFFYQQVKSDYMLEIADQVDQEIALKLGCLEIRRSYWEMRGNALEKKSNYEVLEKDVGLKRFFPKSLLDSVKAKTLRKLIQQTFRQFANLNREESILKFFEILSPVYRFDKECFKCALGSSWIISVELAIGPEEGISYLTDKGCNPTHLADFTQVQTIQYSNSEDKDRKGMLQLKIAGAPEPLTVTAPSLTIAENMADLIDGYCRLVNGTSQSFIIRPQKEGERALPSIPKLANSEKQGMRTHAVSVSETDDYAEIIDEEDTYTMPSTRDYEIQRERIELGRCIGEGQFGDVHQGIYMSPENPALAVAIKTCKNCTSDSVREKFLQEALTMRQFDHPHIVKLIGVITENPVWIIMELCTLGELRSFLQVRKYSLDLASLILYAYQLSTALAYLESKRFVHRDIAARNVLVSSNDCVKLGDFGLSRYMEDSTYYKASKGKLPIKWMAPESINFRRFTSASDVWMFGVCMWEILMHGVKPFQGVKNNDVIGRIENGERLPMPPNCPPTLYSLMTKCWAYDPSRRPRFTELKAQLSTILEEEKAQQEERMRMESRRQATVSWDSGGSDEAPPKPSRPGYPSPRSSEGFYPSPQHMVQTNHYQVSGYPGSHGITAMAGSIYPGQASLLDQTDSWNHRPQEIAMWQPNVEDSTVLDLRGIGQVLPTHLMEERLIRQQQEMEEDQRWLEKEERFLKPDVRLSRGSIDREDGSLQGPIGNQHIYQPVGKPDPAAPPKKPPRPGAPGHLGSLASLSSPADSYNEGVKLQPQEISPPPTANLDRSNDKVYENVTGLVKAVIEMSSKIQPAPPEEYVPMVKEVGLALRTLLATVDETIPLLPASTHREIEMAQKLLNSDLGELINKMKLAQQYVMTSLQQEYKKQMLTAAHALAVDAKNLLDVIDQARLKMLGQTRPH

[12] = tested on: Fibrinogen (Alexa647-labelled); test: fibrinogen binders on compound microarrays, profiling panel, artefact control for SMM control-protein annotation, biochemical, small-molecule microarray, 635/667 nm fluorescence (AID 1131); details: fibrinogen-A647 binding fluorescence, higher = more signal;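 further: z-score merges 667 nm fluorescence with per-spot signal-to-noise over triplicate slides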
[13] = target: Follistatin (Homo sapiens) (UniProt P19883); test: follistatin binders on small-molecule microarrays, primary screen, biochemical, small-molecule microarray, 635/667 nm fluorescence (AID 1132); details: FST binding, 635 nm fluorescence, higher = more signal
Follistatin (Homo sapiens), sequence (P19883 whole entry, looked up): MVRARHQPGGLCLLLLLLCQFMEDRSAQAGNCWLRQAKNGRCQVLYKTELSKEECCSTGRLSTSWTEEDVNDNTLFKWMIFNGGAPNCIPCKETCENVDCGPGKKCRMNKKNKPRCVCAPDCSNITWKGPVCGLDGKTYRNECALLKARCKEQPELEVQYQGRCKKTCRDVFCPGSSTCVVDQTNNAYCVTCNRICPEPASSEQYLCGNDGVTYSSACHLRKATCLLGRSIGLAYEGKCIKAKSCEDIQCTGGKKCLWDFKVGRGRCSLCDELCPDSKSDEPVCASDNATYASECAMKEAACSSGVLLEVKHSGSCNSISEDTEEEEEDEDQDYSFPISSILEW

[14] = target: Fibroblast growth factor 2 (Homo sapiens) (UniProt P09038); test: FGF2 binders on small-molecule microarrays, primary screen, biochemical, small-molecule microarray, 635/667 nm fluorescence (AID 1133); details: small-molecule microarray binding, FGF2, fluorescence 635/667; higher = more signal
Fibroblast growth factor 2 (Homo sapiens), sequence (P09038 whole entry, looked up): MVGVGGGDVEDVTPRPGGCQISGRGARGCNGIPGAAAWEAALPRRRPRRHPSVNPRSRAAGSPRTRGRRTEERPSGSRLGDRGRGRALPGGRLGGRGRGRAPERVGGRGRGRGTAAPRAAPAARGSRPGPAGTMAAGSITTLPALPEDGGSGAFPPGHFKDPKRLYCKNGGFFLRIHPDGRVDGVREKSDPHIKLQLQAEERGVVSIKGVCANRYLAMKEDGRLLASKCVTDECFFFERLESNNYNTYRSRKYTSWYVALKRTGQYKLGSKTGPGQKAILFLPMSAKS

[15] = mitochondrial membrane potential change in A549 cells, profiling panel, cell-based, JC-1 fluorescence, basal, 24 h, 100 nL (AID 1138); details: higher = more signal;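 further: A549 lung adenocarcinoma cells under basal conditions with no added stimulus; test concentration not given here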
Lefty1 = Lefty1 binders on small-molecule microarrays, primary screen, biochemical, small-molecule microarray, 635/667 nm fluorescence (AID 1139); details: small-molecule microarray binding, fluorescence 635/667; higher = more signal
[16] = tested on: wheat germ agglutinin (Triticum aestivum), Alexa647-labelled; test: wheat germ agglutinin binders on compound microarrays, profiling panel, artefact control for SMM control-protein annotation, biochemical, small-molecule microarray, 635/667 nm fluorescence (AID 1140); details: WGA-A647 binding, 635 nm fluorescence, higher = more signal;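 further: score merges 667 nm feature emission with signal to noise over triplicate slides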
[17] = target: Luciferin 4-monooxygenase (Photinus pyralis) (UniProt P08659); test: firefly luciferase enzyme inhibitors, primary screen, biochemical, luminescence, purified enzyme, 2006 set (AID 1141); details: SteadyGlo luminescence, 30 min, higher = more signal, called active from +8 up or from −8 down;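 further: cell-free assay with purified firefly luciferase at 100 ng per well in PBS; test concentration not given here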
Luciferin 4-monooxygenase (Photinus pyralis), sequence (P08659 whole entry, looked up): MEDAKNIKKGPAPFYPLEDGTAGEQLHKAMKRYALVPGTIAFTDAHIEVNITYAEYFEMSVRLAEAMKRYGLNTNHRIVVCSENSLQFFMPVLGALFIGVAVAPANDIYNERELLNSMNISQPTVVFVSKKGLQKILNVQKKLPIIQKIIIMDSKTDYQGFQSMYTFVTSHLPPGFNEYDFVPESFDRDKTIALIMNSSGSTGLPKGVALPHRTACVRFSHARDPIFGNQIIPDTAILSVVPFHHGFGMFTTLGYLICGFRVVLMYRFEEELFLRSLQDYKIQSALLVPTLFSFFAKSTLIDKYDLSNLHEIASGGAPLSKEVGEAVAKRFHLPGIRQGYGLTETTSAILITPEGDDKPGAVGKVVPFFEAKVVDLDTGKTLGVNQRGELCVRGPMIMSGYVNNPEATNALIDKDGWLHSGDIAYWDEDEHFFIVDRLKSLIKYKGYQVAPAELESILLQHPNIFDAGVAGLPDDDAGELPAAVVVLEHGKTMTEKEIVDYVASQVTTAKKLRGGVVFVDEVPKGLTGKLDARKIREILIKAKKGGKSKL

Row | Structure (SMILES) | composite z-score (Albumin (Bos taurus)) | composite Z-score [1] | composite z-score [2] | composite z-score [3] | composite z-score [4] | composite z-score [5] | composite z-score [6] | composite z-score (Sam68 (KHDRBS1)) | composite z-score [7] | composite z-score [8] | composite z-score [9] | composite z-score [10] | composite z-score [11] | composite z-score [12] | composite z-score [13] | composite z-score [14] | z-score [15] | composite z-score (Lefty1) | composite z-score [16] | z-score [17]
1 | CS(=O)(=O)CCOC(=O)C1=CC(CCCO)=CC(C2CC2)N(Cc2sc3ccccc3c2Cl)C=C1C(=O)OCCS(C)(=O)=O (stereo not given) | 1.01 | -0.0349 (inactive) | 0.398 | 0.0706 | 0.666 | 2.34 | 0.549 | 1.07 | -0.225 | 0.648 | 2.14 | 1.04 | 0.435 | 0.753 | 1.3 | 0.897 | 0.995 | 1.23 | 1.03 | -1.14 (inactive)
2 | O=C1C2C=CC(C(O)C3CC=CCC3)N(Nc3ccc([N+](=O)[O-])cc3)C2C(=O)N1c1ccccc1 (stereo not given) | 0.82 | 0.626 (inactive) | 0.749 | 0.326 | 0.693 | 2.5 | 1.21 | 1.33 | 0.729 | 1.07 | 2.2 | 1.2 | 0.876 | 0.994 | 1.36 | 0.0341 | -0.861 | 0.307 | 0.862 | 0.83 (inactive)
3 | CC(C)c1ccc(NN2C(C(O)C(C)c3ccccc3)C=CC3C(=O)N(c4ccccc4)C(=O)C32)cc1 (stereo not given) | 1.03 | 0.304 (inactive) | 0.578 | 0.589 | 0.749 | 3.34 | 0.952 | 1.28 | 0.306 | 1.17 | 1.63 | 1.17 | 0.531 | 0.988 | 1.2 | 0.558 | -0.864 | 0.155 | 1.19 | 0.222 (inactive)
4 | COc1ccc([Si](C)(C)[C@@H]2[C@@H](CC(=O)N3CCC[C@H]3CO)O[C@]3(C(=O)N(Cc4cccc(N5C(=O)c6cccc7cccc5c67)c4)c4ccccc43)[C@H]2C)cc1 | 0.601 | 0.681 (inactive) | -0.0701 | -0.166 | 0.394 | 0.386 | 0.104 | 0.905 | 0.568 | 1.13 | 1.2 | 1.03 | 0.948 | 0.584 | 1.16 | 1.43 | -0.0137 | 0.839 | 1.21 | -0.0921 (inactive)
5 | COc1cccc(C)c1NC(=O)O[C@H]1[C@H](OC(=O)Nc2ccccc2-c2ccccc2)[C@@H](OC(=O)Nc2ccccc2-c2ccccc2)[C@@H](OC)O[C@@H]1CO | 0.848 | 0.694 (inactive) | 0.668 | 0.0151 | 0.712 | 1.44 | 0.762 | 1.3 | 0.0298 | 1.02 | 1 | 1.25 | 1.29 | 1.02 | 1.27 | 0.317 | -0.158 | 0.719 | 0.55 | -0.742 (inactive)
6 | COCCCNC(=O)[C@@]1(Cc2ccccc2I)c2ccccc2C(=O)N(C2CCCCC2)[C@H]1c1ccc(CO)cc1 | 0.653 | 0.732 (inactive) | -0.0377 | -0.112 | 0.544 | 2.36 | 0.386 | 1.03 | -0.415 | 0.75 | 0.912 | 1.02 | 0.312 | 0.544 | 0.926 | 1.29 | 0.438 | 0.812 | 0.772 | 0.948 (inactive)
